Key:
Assay in all cases: PBM binding z-score (relative to random genomic background probes); higher = stronger binding; sequences stand for … in GC…GCGATTGACAGCGTAGAATGAAGG
[1] = tested on: RARb homodimer (NR concentration 270 nM)
Procedure, shortened: (§1)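 Random background probes are the reference for binding z-scores. These scores derive from regression-normalized fluorescence on custom Agilent 4×180K protein-binding microarrays incubated 1 h with ligand-free nuclear receptor dimers. Binding was detected with antibodies against each partner (one per run).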

[2] = tested on: RARg:RXRa (NR concentration 270 nM, RXRa partner concentration 90 nM)
Procedure, shortened: as §1

[3] = tested on: RARg homodimer (NR concentration 270 nM)
Procedure, shortened: as §1

[4] = tested on: RXRa DBDmut IVT, anti-RXR (DBD mutation: RXRa K156A/R161A, NR concentration 90 nM)
Procedure, shortened: as §1

[5] = tested on: RXRa homodimer (NR concentration 180 nM)
Procedure, shortened: as §1

[6] = tested on: THRa:RXRa (NR concentration 90 nM, RXRa partner concentration 90 nM)
Procedure, shortened: as §1

[7] = tested on: THRa homodimer (NR concentration 90 nM)
Procedure, shortened: as §1

[8] = tested on: VDR:RXRa (NR concentration 270 nM, RXRa partner concentration 90 nM)
Procedure, shortened: as §1

[9] = tested on: VDR homodimer (NR concentration 270 nM)
Procedure, shortened: as §1

Sequence | PBM binding z-score [1] | PBM binding z-score [2] | PBM binding z-score [3] | PBM binding z-score [4] | PBM binding z-score [5] | PBM binding z-score [6] | PBM binding z-score [7] | PBM binding z-score [8] | PBM binding z-score [9]
TCATATAAGTAAAGGTGAAAGTCGAACGATATGA | 1.41 | 1.5 | 1.25 | 0.638 | 2.04 | 1.18 | -0.569 | 0.925 | -0.0399
CCTGTTAGGTCATGGTCAGCTAATCTACAGTATG | 3.36 | 4.05 | 4.61 | 2 | 2.89 | 3.73 | 2.91 | 2.02 | 0.791
CCGACTGGGCCAAGGTTACCATAACGCACAGCCA | 0.94 | 0.614 | 0.453 | -0.285 | 0.719 | 1.07 | 0.784 | -0.185 | -0.176
ACAAGCAGGCCAAGTTTGGGTCACTCAAACAAAG | 2.34 | 2.8 | 1.88 | -0.286 | 1.1 | 2.47 | 0.738 | 0.676 | -0.0153
AGAACGAGGGCACGCGGAGTTGATAGCAGAGTAG | 1.42 | 2.32 | 2.41 | 1.91 | 1.66 | 1.82 | -0.0223 | 1.95 | 1.18
TCATACAGGTAATACAGGTGAAAGTCGGCATCTA | 0.84 | 0.731 | 0.586 | 1.65 | 1.23 | 1.18 | 0.583 | 1.24 | 0.391
ACTAGCAGGCCAAGGGTCACTCACGATTAGTCCG | 3.79 | 3.91 | 2.97 | 0.459 | 3.93 | 2.56 | 0.409 | 2.69 | 1.07
CATACTGGGCCACGAAAGGTCATTGATTCAGTGA | 4.71 | 4.59 | 4.63 | 0.963 | 4.9 | 3.87 | 1.47 | 4.3 | 2.45
CCTACTGGACCAAAAAGGTCATTGATGCCGATAA | 4.26 | 4.54 | 4.04 | 1.08 | 5.04 | 3.33 | 1.43 | 4.77 | 3.2
TCCGCTAGGTCAACGATGGTCAGCTAATCTGCTA | 3.45 | 3.93 | 4.83 | 1.1 | 2.23 | 3.06 | 1.03 | 1.45 | -0.0724
ATCTGTAGGTAACAAGTTCAGTGAAAGAGAGGAC | 2.16 | 1.44 | 1.42 | 0.851 | 0.902 | 1.26 | 0.755 | 2 | 2.46
ACTATTAGTTGAGACGAGTGCAACCGATAGGTTG | -0.322 | 0.00696 | 0.277 | 0.58 | 0.199 | 0.501 | -0.775 | 0.942 | 1.49
ATCTCTAGGTAACAAAGTTCAGTGAATGCCGAAC | 2.76 | 2.04 | 1.99 | 0.878 | 1.36 | 1.56 | 0.601 | 3.18 | 2.02
CCAGACCGGTGAAAGGTAACTCAGTCTGGTACGC | 0.414 | 0.36 | -0.096 | -0.727 | 0.696 | 0.429 | -0.178 | 0.137 | -0.186
CCTTACGGGTAACTGACAGGTTATAGCATTTGGA | 0.321 | 0.742 | 0.501 | 0.0265 | 0.525 | 0.456 | -0.293 | 0.0689 | -0.157
AGTCAAAGTTCATCTAGGTAACGTGAGATATGCT | 3.97 | 5.63 | 6.26 | 4.74 | 4.89 | 3.05 | 0.297 | 5.17 | 4.95
GCTTACGGGTCAAAGGTTATAGCGTGAATAGAAT | 3.29 | 6.87 | 4.52 | 2.22 | 9.28 | 3.83 | 0.134 | 5.55 | 1.44
CCAACTAGGTCACGAAAGGTCAAAGTCGAATGAC | 6.02 | 8.03 | 8.57 | 2.76 | 8.76 | 5.44 | 2.87 | 6.81 | 3.88

From the supplement of paper PMC6555819
